# Values joined by “and” are separate entries in the source; they are usually repeats but may differ in a detail not shown here. Equal values may be shown once. Results filed as inconclusive are left out. A call without a number means that no potency is given here. Some structures have more than one record in an assay (separate samples or runs), and their calls can disagree. Active and inactive are the calls of the source. Unless noted, calls come from the whole dose curve; as a rule, active = well fitted curve in the direction sought with a large enough effect in the repeat runs; inconclusive = weak or mixed curves; inactive = no such curve, though single readings can be large; an effect the other way counts as inactive or inconclusive.
# How the values were obtained:
# [1] = target: Thyrotropin-releasing hormone receptor (Homo sapiens) (UniProt P34981); assay: qHTS assay to identify small molecule agonists of the thyrotropin-releasing hormone receptor (TRHR) signaling pathway (AID 1346891; calls by dose curve;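 note: HEK293 cells expressing TRHR with calcium dye readout; series mostly up to about 58 µM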)
# Outline: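 Kinetic fluorescence (3 min, 1 s intervals) reported intracellular calcium after compound transfer onto TRHR-Hek293 cells pre-loaded with dye for 2 h at 37 °C.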
# [2] = Human pregnane X receptor (PXR) small molecule agonists, qHTS cell viability counter screen (AID 1346977); note: nearly all actives have a fitted effect of over 50% in size
# Outline: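 HepG2 cells stably carrying the PXR-Luc reporter are cultured with 5% charcoal-stripped FBS and treated with compounds for 24hr. CellTiter-Fluor is added at 23hr and fluorescence is read after 1hr.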
# [3] = Caspase-3/7 induction in HepG2 cells by small molecules, qHTS assay (AID 1346978); note: nearly all actives have a fitted effect of over 15% in size
# Outline: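 Caspase-3/7 induction was measured by Caspase-Glo 3/7 luminescence (30 min, room temperature) after a 17 hr compound exposure of wild-type HepG2 cells seeded at 2,000 per well and pre-incubated 5 hr.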
# [4] = Caspase-3/7 induction in CHO-K1 cells by small molecules, qHTS cell viability counter screen (AID 1346979); note: nearly all actives have a fitted effect of over 35% in size
# Outline: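 Seeding: 1,500 CHO-K1 cells/well. Rest: 5hr, 37C. Treatment: compounds in DMSO, 16hr. Read: CellTiter-Fluor, 1hr, fluorescence.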
# [5] = Caspase-3/7 induction in CHO-K1 cells by small molecules, qHTS assay (AID 1346980); note: nearly all actives have a fitted effect of over 15% in size
# Outline: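 Luminescent Caspase-Glo 3/7 read (30min, room temperature) quantified apoptosis induction. Cells were wild-type CHO-K1, treated with compound for 17hr at 37 C and 5% CO2.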
# [6] = Caspase-3/7 induction in HepG2 cells by small molecules, qHTS cell viability counter screen (AID 1346981); note: series mostly up to about 92 µM; nearly all actives have a fitted effect of over 30% in size
# Outline: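 Fluorescence read-out of live-cell protease activity (CellTiter-Fluor) after 1 hr with reagent. This was measured in the same wells as the caspase-3/7 luminescence, on HepG2 cells exposed to DMSO-dissolved compounds for 16 hr at 37 C.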
# [7] = target: Acetylcholinesterase (Homo sapiens) (UniProt P22303); assay: Acetylcholinesterase (AChE) small molecule antagonists: colormetric cell-based qHTS assay (AID 1347395; calls by dose curve; note: nearly all actives have a fitted effect of over 30% in size; note: potency is the fitted concentration of half-maximal effect)
# Outline: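 Quantitative HTS in attached SH-SY5Y cells: 30 min compound exposure, then 90 min with acetylthiocholine and DTNB at 37 C; colour from thiocholine reports AChE activity.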
# [8] = target: Acetylcholinesterase (Homo sapiens) (UniProt P22303); assay: Acetylcholinesterase (AChE) small molecule antagonists: enzyme-based qHTS assay (AID 1347397; calls by dose curve; note: nearly all actives have a fitted effect of over 55% in size; note: potency is the fitted concentration of half-maximal effect); conditions: Potency: AChE enzyme activity inhibition
# Outline: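 Colorimetric DTNB readout of acetylthiocholine hydrolysis, 10 min at room temperature, after 30 min room-temperature exposure of 50 mU/mL recombinant human enzyme to compound; DMSO vehicle control.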
# [9] = target: Acetylcholinesterase (Homo sapiens) (UniProt P22303); assay: Acetylcholinesterase (AChE) small molecule antagonists: fluorescence cell-based qHTS assay (AID 1347398; calls by dose curve; note: nearly all actives have a fitted effect of over 50% in size; note: potency is the fitted concentration of half-maximal effect); conditions: Potency: AChE activity
# Outline: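 Cellular AChE activity read as thiocholine from acetylthiocholine hydrolysis, detected by Thiolite Green fluorescence at 490/520 nm after 40 min at room temperature. Compounds were pre-incubated 30 min at 37 C on adherent SH-SY5Y cells.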
# [10] = target: Acetylcholinesterase (Homo sapiens) (UniProt P22303); assay: Acetylcholinesterase (AChE) small molecule antagonists: enzyme-based qHTS assay with human liver microsomes (AID 1347399; calls by dose curve; note: nearly all actives have a fitted effect of over 60% in size; note: potency is the fitted concentration of half-maximal effect); conditions: Potency: qHTS inhibition
# Outline: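 Recombinant human AChE (50 mU/mL in the enzyme mix) and human liver microsomes (0.25 mg/mL final) were preincubated with compound and NADPH (0.25 mg/mL final) for 30 min at 37 C. Acetylthiocholine/DTNB was then added; thiocholine was read colorimetrically after 10 min at room temperature.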
# [11] = target: Voltage-gated inwardly rectifying potassium channel KCNH2 (Homo sapiens) (UniProt Q12809); assay: Human Ether-a-go-go-Related Gene (hERG) channel small molecule antagonists: fluorescence cell-based qHTS assay (AID 1671200);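 note: hERG-expressing U2OS cells given a thallium stimulus after FluxOR II dye loading; series mostly up to about 77 µM; nearly all actives have a fitted effect of over 50% in size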
# Outline: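 First, 1000 cells per well are seeded and cultured overnight at 37 C. Next, FluxOR II dye is loaded for 1 h at room temperature, protected from light. After 10 more minutes, stimulus is added and fluorescence is read.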
# [12] = target: Nuclear receptor subfamily 1 group I member 2 (Rattus norvegicus) (UniProt Q9R1A7); assay: Rat pregnane X receptor (rPXR) activation by small molecules, qHTS assay (AID 1346983); conditions: rPXR luciferase reporter cells, One-Glo luminescence, 24 h; max activation: stronger effect = higher value; note: nearly all actives have a fitted effect of over 20% in size
# Outline: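 Luminescent readout (One-Glo luciferase, 30 min room temperature) followed 24 hr compound treatment at 37 C of rPXR cells plated 2,000 per well and preincubated 5hr; qHTS format with compounds delivered in DMSO.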
# [13] = target: Nuclear receptor subfamily 1 group I member 2 (Homo sapiens) (UniProt O75469); assay: CYP3A4 induction through human pregnane X receptor (PXR) by small molecules, qHTS assay (AID 1346984); note: nearly all actives have a fitted effect of over 40% in size; note: potency is the fitted concentration of half-maximal effect
# Outline: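 HepG2-derived DPX-2 line carrying PXR plus a CYP3A4-promoter luciferase reporter; cells plated 5 hr, compound-exposed 24 hr at 37C. CYP3A4 activity probed with 3uM (final) Luciferin-IPA for 3hr, then luciferase read after One-Glo.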
# [14] = target: Nuclear receptor subfamily 1 group I member 2 (Homo sapiens) (UniProt O75469); assay: Human pregnane X receptor (PXR) activation by small molecules, qHTS assay (AID 1346985); note: nearly all actives have a fitted effect of over 40% in size; note: potency is the fitted concentration of half-maximal effect
# Outline: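 DPX-2 cells (HepG2 co-transfected with a PXR response element and a CYP3A4-promoter luciferase construct) were seeded at 2,000 per well, rested 5 hr at 37C, then exposed to DMSO-dissolved compounds for 24 hr. Activation was read as luciferase luminescence.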
# [15] = target: Cytochrome P450 2C19 (Homo sapiens) (UniProt P33261); assay: Cytochrome P450 Family 2 Subfamily C Member 19 (CYP2C19) small molecule antagonists: luciferase reporter qHTS assay (AID 1671197); note: nearly all actives have a fitted effect of over 65% in size; note: potency is the fitted concentration of half-maximal effect
# Outline: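 Quantitative high-throughput screen of the Tox21 library using CYP2C19 with proluciferin substrate. Reaction: NADPH regeneration, 37C, 1 h, after 10 min compound preincubation at room temperature. Readout: luminescence.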
# [16] = target: Cytochrome P450 1A2 (Homo sapiens) (UniProt P05177); assay: Cytochrome P450 Family 1 Subfamily A Member 2 (CYP1A2) small molecule antagonists: luciferase reporter qHTS assay (AID 1671199); note: nearly all actives have a fitted effect of over 50% in size; note: potency is the fitted concentration of half-maximal effect
# Outline: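 Luminescence readout (relative luminescence units) after luciferin detection reagent, 20 min RT. Preceded by 1 h room-temperature CYP1A2 reaction with NADPH regeneration solution following 10 min compound preincubation with enzyme and proluciferin substrate. Furafylline positive control.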
# [17] = target: Cytochrome P450 3A4 (Homo sapiens) (UniProt P08684); assay: Cytochrome P450 Family 3 Subfamily A Member 4 (CYP3A4) small molecule antagonists: luciferase reporter qHTS assay (AID 1671201); note: nearly all actives have a fitted effect of over 50% in size; note: potency is the fitted concentration of half-maximal effect
# Outline: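 Enzyme and proluciferin substrate are mixed with test chemicals for 10 min, then NADPH regeneration system drives turnover for 1 h at room temperature. A detection reagent halts the reaction; luminescence after 20 min gives relative activity.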
# [18] = target: Nuclear receptor subfamily 1 group I member 2 (Homo sapiens) (UniProt O75469); assay: Human pregnane X receptor (PXR) small molecule agonists, qHTS assay (AID 1346982); note: nearly all actives have a fitted effect of over 35% in size; note: potency is the fitted concentration of half-maximal effect
# Outline: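 HepG2 PXR-Luc reporter line, 5% charcoal-stripped FBS; 5 hr pre-incubation, compound (DMSO) 24 hr at 37 C/5% CO2; ONE-Glo 30 min RT; luminescence read-out.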
# [19] = target: Cytochrome P450 2D6 (Homo sapiens) (UniProt P10635); assay: Cytochrome P450 Family 2 Subfamily D Member 6 (CYP2D6) small molecule antagonists: luciferase reporter qHTS assay (AID 1671196); note: nearly all actives have a fitted effect of over 50% in size; note: potency is the fitted concentration of half-maximal effect
# Outline: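 Luminogenic proluciferin substrate, CYP2D6 enzyme; 10 min RT preincubation with compound, NADPH regeneration system added, 1 h RT. Stop/detection reagent, 20 min RT, luminescence read (RLU). Signal proportional to CYP activity.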
# [20] = target: Cytochrome P450 2C9 (Homo sapiens) (UniProt P11712); assay: Cytochrome P450 Family 2 Subfamily C Member 9 (CYP2C9) small molecule antagonists: luciferase reporter qHTS assay (AID 1671198); note: nearly all actives have a fitted effect of over 50% in size; note: potency is the fitted concentration of half-maximal effect
# Outline: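 Enzyme-substrate mix preincubated with compound 10 min at room temperature; reaction started with NADPH regeneration solution, 1 h 37C. Luminescent luciferin product read after 20 min detection reagent.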
# Acetylcholinesterase (Homo sapiens), sequence (P22303 whole entry, looked up): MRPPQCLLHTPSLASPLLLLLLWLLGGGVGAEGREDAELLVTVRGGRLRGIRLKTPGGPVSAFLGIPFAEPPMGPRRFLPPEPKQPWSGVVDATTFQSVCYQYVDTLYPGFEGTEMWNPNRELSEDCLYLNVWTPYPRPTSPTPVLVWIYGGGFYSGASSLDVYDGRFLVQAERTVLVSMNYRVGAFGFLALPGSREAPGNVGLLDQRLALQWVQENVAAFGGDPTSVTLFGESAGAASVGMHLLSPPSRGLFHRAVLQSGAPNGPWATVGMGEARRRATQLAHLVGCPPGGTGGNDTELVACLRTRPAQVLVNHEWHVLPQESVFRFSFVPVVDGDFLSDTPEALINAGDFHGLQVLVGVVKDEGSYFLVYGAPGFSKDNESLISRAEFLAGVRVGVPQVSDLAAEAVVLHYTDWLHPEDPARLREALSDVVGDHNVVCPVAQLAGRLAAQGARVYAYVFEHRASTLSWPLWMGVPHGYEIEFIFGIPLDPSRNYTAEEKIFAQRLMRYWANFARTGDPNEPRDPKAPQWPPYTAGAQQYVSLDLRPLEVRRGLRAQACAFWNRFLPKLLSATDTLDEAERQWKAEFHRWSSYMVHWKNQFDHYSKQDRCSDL
# Thyrotropin-releasing hormone receptor (Homo sapiens), sequence (P34981 whole entry, looked up): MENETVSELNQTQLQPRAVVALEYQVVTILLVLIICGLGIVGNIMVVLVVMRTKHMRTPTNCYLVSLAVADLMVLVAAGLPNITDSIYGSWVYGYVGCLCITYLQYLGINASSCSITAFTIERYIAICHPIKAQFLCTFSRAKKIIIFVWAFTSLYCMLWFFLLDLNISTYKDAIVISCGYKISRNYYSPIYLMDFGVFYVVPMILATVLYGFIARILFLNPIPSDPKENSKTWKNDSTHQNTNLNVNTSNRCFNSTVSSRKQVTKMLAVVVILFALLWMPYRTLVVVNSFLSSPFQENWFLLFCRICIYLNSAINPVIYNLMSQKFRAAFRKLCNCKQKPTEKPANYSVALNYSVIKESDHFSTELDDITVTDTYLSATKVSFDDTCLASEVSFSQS
# Voltage-gated inwardly rectifying potassium channel KCNH2 (Homo sapiens), sequence (Q12809 whole entry, looked up): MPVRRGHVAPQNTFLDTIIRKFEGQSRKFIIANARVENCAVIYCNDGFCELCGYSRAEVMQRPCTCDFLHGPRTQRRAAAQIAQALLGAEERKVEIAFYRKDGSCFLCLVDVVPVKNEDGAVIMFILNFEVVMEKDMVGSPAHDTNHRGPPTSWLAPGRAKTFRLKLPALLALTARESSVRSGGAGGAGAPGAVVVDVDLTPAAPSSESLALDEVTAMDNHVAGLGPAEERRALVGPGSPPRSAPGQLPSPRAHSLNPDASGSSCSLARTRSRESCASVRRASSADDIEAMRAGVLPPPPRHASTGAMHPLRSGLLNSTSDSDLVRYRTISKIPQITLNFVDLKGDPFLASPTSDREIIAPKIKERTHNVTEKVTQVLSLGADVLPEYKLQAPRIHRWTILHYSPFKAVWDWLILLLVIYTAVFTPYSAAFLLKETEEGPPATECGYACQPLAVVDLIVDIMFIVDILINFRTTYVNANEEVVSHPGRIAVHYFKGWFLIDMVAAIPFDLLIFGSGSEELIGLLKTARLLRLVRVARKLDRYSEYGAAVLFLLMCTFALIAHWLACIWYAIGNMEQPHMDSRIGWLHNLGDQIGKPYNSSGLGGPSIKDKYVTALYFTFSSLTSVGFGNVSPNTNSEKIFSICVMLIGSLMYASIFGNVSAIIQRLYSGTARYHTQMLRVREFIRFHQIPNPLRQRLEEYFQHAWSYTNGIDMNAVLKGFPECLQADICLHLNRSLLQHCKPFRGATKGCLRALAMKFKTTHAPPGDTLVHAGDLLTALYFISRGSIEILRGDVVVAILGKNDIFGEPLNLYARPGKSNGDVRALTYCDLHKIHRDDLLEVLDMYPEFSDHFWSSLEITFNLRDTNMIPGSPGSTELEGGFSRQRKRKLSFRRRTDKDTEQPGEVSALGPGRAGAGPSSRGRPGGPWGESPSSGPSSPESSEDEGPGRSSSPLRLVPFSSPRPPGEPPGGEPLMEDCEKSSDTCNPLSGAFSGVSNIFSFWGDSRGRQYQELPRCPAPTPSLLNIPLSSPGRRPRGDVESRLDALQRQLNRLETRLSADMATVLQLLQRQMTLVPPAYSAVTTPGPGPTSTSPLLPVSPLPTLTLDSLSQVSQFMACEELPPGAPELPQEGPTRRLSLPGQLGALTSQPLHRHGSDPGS
# Cytochrome P450 2C9 (Homo sapiens), sequence (P11712 whole entry, looked up): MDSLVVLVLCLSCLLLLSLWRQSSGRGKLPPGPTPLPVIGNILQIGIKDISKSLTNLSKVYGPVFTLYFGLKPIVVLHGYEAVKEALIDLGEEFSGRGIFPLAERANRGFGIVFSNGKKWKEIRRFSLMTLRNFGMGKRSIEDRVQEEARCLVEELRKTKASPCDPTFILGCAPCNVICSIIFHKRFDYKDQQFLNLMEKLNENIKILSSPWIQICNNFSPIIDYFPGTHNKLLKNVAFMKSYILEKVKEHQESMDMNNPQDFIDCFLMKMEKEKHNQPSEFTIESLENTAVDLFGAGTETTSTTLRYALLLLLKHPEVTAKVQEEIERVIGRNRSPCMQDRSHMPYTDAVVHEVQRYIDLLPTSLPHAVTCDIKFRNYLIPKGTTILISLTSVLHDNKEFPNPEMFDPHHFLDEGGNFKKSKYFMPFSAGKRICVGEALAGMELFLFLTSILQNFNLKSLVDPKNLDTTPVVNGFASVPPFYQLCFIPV
# Cytochrome P450 3A4 (Homo sapiens), sequence (P08684 whole entry, looked up): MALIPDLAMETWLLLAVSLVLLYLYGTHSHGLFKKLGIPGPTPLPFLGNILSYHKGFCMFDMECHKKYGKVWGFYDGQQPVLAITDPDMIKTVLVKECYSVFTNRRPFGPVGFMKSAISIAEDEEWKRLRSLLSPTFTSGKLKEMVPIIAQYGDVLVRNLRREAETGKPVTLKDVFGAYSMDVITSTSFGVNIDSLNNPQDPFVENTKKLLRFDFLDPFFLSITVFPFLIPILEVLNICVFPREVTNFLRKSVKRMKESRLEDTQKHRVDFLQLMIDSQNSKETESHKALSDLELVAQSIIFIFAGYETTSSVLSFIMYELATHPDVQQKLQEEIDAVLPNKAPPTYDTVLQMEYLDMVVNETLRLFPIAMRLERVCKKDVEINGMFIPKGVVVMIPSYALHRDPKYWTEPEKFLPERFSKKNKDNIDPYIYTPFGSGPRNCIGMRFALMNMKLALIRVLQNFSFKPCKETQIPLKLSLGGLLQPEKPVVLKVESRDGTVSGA
# Nuclear receptor subfamily 1 group I member 2 (Homo sapiens), sequence (O75469 whole entry, looked up): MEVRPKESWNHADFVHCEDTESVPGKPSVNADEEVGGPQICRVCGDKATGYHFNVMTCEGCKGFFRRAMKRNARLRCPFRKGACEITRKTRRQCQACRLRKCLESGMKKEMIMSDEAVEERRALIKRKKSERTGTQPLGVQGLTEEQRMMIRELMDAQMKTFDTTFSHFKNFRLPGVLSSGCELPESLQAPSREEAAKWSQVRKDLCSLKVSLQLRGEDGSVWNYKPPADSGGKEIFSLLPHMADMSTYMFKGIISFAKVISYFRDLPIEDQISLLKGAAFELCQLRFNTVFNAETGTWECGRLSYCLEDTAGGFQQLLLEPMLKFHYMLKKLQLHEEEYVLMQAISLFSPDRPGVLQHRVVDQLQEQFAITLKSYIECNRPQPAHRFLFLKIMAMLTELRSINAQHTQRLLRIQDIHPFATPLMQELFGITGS
# Cytochrome P450 2D6 (Homo sapiens), sequence (P10635 whole entry, looked up): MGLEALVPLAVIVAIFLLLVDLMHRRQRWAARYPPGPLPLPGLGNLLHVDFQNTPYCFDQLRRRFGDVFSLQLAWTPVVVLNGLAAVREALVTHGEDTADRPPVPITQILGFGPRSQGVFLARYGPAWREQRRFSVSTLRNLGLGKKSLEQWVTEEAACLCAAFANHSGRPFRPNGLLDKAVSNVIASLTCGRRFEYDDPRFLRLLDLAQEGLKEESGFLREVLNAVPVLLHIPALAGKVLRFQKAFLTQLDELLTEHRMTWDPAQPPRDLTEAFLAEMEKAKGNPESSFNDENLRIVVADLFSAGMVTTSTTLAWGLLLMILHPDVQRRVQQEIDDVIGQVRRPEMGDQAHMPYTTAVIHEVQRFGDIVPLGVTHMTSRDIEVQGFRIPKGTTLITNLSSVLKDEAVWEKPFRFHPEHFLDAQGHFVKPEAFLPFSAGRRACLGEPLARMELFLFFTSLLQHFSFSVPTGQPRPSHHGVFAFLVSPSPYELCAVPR
# Cytochrome P450 2C19 (Homo sapiens), sequence (P33261 whole entry, looked up): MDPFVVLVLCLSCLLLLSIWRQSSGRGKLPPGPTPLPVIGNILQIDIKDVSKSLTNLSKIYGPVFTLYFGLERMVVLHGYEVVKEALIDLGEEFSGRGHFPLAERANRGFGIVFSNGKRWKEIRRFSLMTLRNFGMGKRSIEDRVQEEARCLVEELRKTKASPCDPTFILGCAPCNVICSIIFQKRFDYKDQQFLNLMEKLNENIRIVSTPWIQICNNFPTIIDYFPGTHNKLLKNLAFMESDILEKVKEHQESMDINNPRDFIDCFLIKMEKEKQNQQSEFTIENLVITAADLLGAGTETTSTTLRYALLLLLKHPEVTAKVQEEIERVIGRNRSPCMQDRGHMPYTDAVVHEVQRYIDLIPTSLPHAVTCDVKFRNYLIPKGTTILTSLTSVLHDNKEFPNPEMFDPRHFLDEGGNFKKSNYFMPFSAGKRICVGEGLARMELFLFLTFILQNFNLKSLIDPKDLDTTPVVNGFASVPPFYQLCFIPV
# Nuclear receptor subfamily 1 group I member 2 (Rattus norvegicus), sequence (Q9R1A7 whole entry, looked up): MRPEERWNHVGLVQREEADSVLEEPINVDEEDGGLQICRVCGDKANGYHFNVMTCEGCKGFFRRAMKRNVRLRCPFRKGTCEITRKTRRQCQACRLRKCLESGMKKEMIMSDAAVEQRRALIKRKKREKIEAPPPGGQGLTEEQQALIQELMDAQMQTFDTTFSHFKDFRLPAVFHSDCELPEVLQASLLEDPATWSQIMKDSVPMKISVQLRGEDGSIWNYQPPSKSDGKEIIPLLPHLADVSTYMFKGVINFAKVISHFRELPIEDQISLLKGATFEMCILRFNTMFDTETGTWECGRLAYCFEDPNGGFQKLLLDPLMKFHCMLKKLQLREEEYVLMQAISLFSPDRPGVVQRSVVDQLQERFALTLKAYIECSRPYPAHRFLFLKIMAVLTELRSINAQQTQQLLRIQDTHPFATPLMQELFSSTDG
Compound,outcome [1],Potency [2],outcome [3],Potency [4],outcome [5],Potency [6],Potency [7],Potency [8],Potency [9],Potency [10],Potency [11],max activation [12],Potency [13],Potency [14],Potency [15],Potency [16],Potency [17],Potency [18],Potency [19],Potency [20]
CC(C)c1cccc(C(C)C)c1O,inactive,inactive,inactive,inactive,inactive,inactive,inactive,inactive,inactive,inactive,inactive,,,,,,,,,
O=C/C=C/c1ccccc1,inactive,inactive,inactive,inactive,inactive,inactive,inactive,inactive and 64 µM (active),inactive and 36 µM (active),inactive,inactive,2.2% (inactive),inactive,inactive,inactive and 79.6 µM (active),inactive and 39.9 µM (active),inactive,,,
C=CC(=O)OCCCCCC(C)C,inactive,inactive,inactive,inactive,inactive,inactive,inactive,inactive,inactive,inactive,inactive,,,,inactive,inactive,inactive,inactive,,
CCOP(=S)(OCC)Oc1ccc([N+](=O)[O-])cc1,inactive,,inactive,inactive,inactive,inactive,64.1 µM (active) and 13.8 µM (active),24.5 µM (active),71.9 µM (active) and 15.5 µM (active),905 nM (active) and 616 nM (active),,,,,128 nM (active) and 109 nM (active),1.02 µM (active) and 976 nM (active),2.27 µM (active) and 2.75 µM (active),49.2 µM (active),,
Cc1cccc(C)c1NC(=O)CN1CCCC1=O,inactive,,inactive,inactive,inactive,inactive,inactive,inactive,inactive,inactive,inactive,,,,inactive,inactive,inactive,,inactive,
Cc1cccc(N)c1C,inactive,,inactive,inactive,inactive,inactive,inactive,inactive,inactive,inactive,inactive,,,,inactive and 31.7 µM (active),36.9 µM (active) and 20 µM (active),36.9 µM (active),,71 µM (active),
Cl[C@H]1OCCO[C@@H]1Cl,inactive,,inactive,inactive,inactive,inactive,inactive,inactive,inactive,inactive,inactive,,,,,inactive,inactive,,19.6 µM (active),inactive
COC(C)(C)CCCC(C)C/C=C/C(C)=C/C(=O)OC(C)C (configuration not stated),inactive,,inactive,inactive,inactive,inactive,inactive,inactive,inactive,inactive,inactive,-0.367% (inactive),inactive,11.2 µM (active),24.5 µM (active),inactive,inactive,,,
CNC(=O)Oc1cccc2ccccc12,inactive,,inactive,inactive,inactive,inactive,2.22 µM (active) and inactive,,3.56 µM (active),inactive and 89.4 µM (active),inactive,-0.0164% (inactive),3.16 µM (active),inactive,35.3 µM (active) and 63.3 µM (active) and 17.4 µM (active),3.14 µM (active) and 8.94 µM (active),inactive,,39.6 µM (active) and inactive,28 µM (active) and inactive
CCOC(=O)CC(SP(=O)(OC)OC)C(=O)OCC (configuration not stated),inactive,,inactive,inactive,inactive,inactive,3.02 µM (active) and 3.56 µM (active),3.38 µM (active) and 5.64 µM (active),954 nM (active) and 1.42 µM (active),60.2 µM (active) and 56.4 µM (active),inactive,,,,53.6 µM (active),75.8 µM (active) and 71 µM (active),inactive,inactive,inactive,
ClCCOCCCl,inactive,inactive,inactive,inactive,inactive,inactive,inactive,inactive,inactive,inactive,inactive,,,,inactive,inactive,inactive,inactive,inactive,
CNC(=O)O/N=C/C(C)(C)SC,inactive,inactive,inactive,inactive,inactive,inactive,,,,,inactive,,,,40.3 µM (active) and inactive,inactive,inactive,69.2 µM (active) and inactive,,
FC(F)(F)c1ccc(Cl)cc1,inactive,,inactive,inactive,inactive,inactive,inactive,inactive,inactive,inactive,inactive,,,,inactive,,inactive,inactive,inactive,
ClC(Cl)c1ccccc1,inactive,inactive,inactive,inactive,inactive,inactive,inactive,inactive,inactive,inactive,inactive,,,,40.6 µM (active) and inactive,inactive,inactive,inactive,,
